Pf Dd2 growth – qHTS Primary assay for Inhibitors of Plasmodium falciparum Dd2 growth in vitro | Potency, µM (highest dose often 28.9 µM), inactives show top-dose activity, negative = inhibition, actives largely listed as inhibitors | 4.3% of 120,000 active | P. falciparum Dd2 growth, SYBR Green, 72 h; active = well fitted inhibition curve with a large enough effect;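 note: plate controls were DMSO vehicle for no effect and reference drug for full effect; nearly all actives have a fitted effect of over 65% in size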
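Readout: SYBR Green fluorescence, 485 nm excitation, 535 nm emission, after ~16 h lysis at 37C. Before that, Dd2-infected red cells (2.5% hematocrit) grew 72 h with compound, 29 uM top final concentration.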
* hit, by the source's call; i = inactive; [ ] = another dose, or the depositor's remark. Shown is part of a subset that was picked to be rich in hits. Potency is the fitted concentration of half-maximal effect.

SMILES	Pf Dd2 growth
COc1cccc(CNC(=O)c2cc(-c3cccc(OC)c3)n[nH]2)c1	10%
CCCN1CCc2[nH]cnc2C12CCN(C(=O)CC1C=CS(=O)(=O)C1)CC2 (stereo not drawn)	22%
O=C1CCN(C(=O)c2cccnc2)CCCC(c2nc(-c3ccccc3)no2)CCN1 (stereo not drawn)	i
O=C(c1ccccc1)N1CCc2c(n(Cc3ccccc3)n(-c3ccccc3)c2=O)C1	-1%[44.1 µM]
CN1C[C@H](O)C[C@H]1c1nnc2n1CCN(S(=O)(=O)c1ccc(F)cc1)CC2	5%
COc1ccc(-c2nc3sc(CCNC(=O)c4ccc(C(C)(C)C)cc4)c(C)n3n2)cc1	1.1µM*
CN1CC(=O)N(C2CCNCC2)Cc2c(NCCN3CCOCC3)ncnc21	14%
CN(C)C(=O)c1noc2c1CN(C(=O)C1COc3ccccc3C1)CC2 (stereo not drawn)	-8%
c1cc(-c2cc(-c3ccncc3)c3cncn3c2)c2[nH]ncc2c1	i
Cc1nn2c(c1-c1ccccc1Oc1ccccc1)N(C(=O)c1ccc(F)cc1)CCC2	i
Cc1cc(C)c(Cn2c3ccccc3c3cnn(CC(=O)N4CCCCCC4)c(=O)c32)c(C)c1	7.1µM*
CN1CCN(C(=O)Cc2c[nH]c3ncc(-c4cccc(O)c4)cc23)CC1	-8%[44.1 µM]
Cc1cccc(NC(=O)Cn2ccn3nc(-c4ccccc4)c(CO)c3c2=O)c1C	i
Cc1nnc(N2CCC(C(=O)NC3CCCCC3)CC2)c2nn(-c3ccc(Cl)cc3)c(C)c12	12%
Fc1ccccc1N1CCN(c2ncc3c(n2)CCN(Cc2cc(Br)cs2)C3)CC1	-19%
O=C(c1n[nH]c(=O)c2ccccc12)N1CCC(Cc2noc(C3CCOCC3)n2)C1 (stereo not drawn)	6%
CN1CCCCCC(O)c2cc(C(=O)NCCC3=CCCCC3)ccc21 (stereo not drawn)	i
Cc1cc(S(=O)(=O)N2C[C@@H](F)C[C@H]2C(=O)N2CCc3ccccc3C2)ccc1F	37%
Cc1nc([C@@H]2CN(C(=O)c3ccc(Br)o3)C[C@H]2C(N)=O)n[nH]1	-5%
CCNC(=O)N1CC(Oc2cccc(-c3nc(-c4ccccc4)no3)c2)C1	1.3µM*
O=C([C@@H]1C[C@H](F)CN1S(=O)(=O)c1ccc(Cl)s1)N1CCCCC1	20%
COc1ccc(C(=O)NC2CCN(c3cc(C(F)(F)F)nc(C)n3)CC2)c(C)c1	-3%
Cc1ccc(-n2nc(C)c([C@H]3C=C[C@@H](OC(=O)Nc4cccc(F)c4)C3)c2C)cc1Cl	11µM*
COc1ccc(Cn2c(=O)[nH]c3cc(C(=O)N4CCN(c5cc(C)ccc5C)CC4)ccc3c2=O)cc1	i
O=C(c1cccs1)N1CCC(O)(c2ccccc2)[C@H](N2CCCC2)C1 (stereo partly drawn)	1.4µM*
SMILES	Pf Dd2 growth
CC1Oc2ccc(NS(=O)(=O)c3ccc(F)cc3)cc2CN(Cc2ccc(F)cc2)C1=O (stereo not drawn)	-20%
O=C(c1ccc2c(c1)N(Cc1ccccc1Cl)C(=O)c1ccccc1S2)N1CCCC1	i
Cc1cnc(C2CCOCC2)n1C1CCCNC1 (stereo not drawn)	-5%
O=C(NCc1cccs1)c1nc(-c2ccc(F)cc2)c2cnccn12	4µM*
CCc1ccc(CNC(=O)c2ccc(CSc3nc4ccncc4n3Cc3ccc(OC)cc3)cc2)cc1	13µM*
COc1cccc(CN2CCCOCCNC(=O)CC2)c1OC	-29%
Cc1ccc2c(=O)cc(C(=O)Nc3sc4c(c3C(=O)NCc3ccco3)CCC4)oc2c1C	38%
COc1cccc(CN2C(=O)OC3(CCN(C(=O)C4CCC4)CC3)C2(C)c2cccnc2)c1 (stereo not drawn)	i
CCc1ccc(Nc2ncnc3sc4c(c23)CCCC4)cc1	i
COc1ccc2c(c1)OCC(C(=O)NCc1nnnn1-c1ccccc1)C2 (stereo not drawn)	8%
COCCNc1ncc(-c2ccc(O)cc2)c2c1OCC2	6%[44.1 µM]
Cc1ccc(NC(=O)c2cc3c(s2)CN(C2CC2)C3)cc1	10µM*
CCCCNc1ncc(C(=O)O)c(CC)n1	-6%
CCn1c(=N)n(CC(O)COc2ccccc2)c2ccccc21 (stereo not drawn)	7.1µM*
COc1ccc(C(=O)N2CCC3(CC2)CC(Cc2nc(-c4ccccc4)no2)CCO3)cc1 (stereo not drawn)	i
NC(=O)[C@H](CC1CCCCC1)NC(=O)[C@H]1CNCCN1C(=O)NC1CCCCC1	-7%[44.1 µM]
O=c1c2nc(Nc3cccnc3)ccc2ncn1-c1ccccc1	-23%[44.1 µM]
Cc1ccc(-n2nc(C)c([C@@H]3C=C[C@@H](NC(=O)c4cccs4)C3)c2C)cc1Cl	11µM*
CCc1cccc2c(C(CC(=O)N3CCc4ccccc4C3)c3cccc4c3OCO4)c[nH]c12 (stereo not drawn)	8.9µM*
CC(C)(C)OC(=O)N1CCC(c2c(C(=O)NC3CCN(Cc4ccccc4)CC3)cnn2-c2cccc(F)c2)CC1	-17%
Cn1cccc1C(=O)N[C@@H]1CN(c2ncccn2)C[C@H]1CO	i
Cc1ccc(COC(=O)c2[nH]c3c(c2C)C(=O)CC(c2ccc(Cl)cc2)C3)cc1 (stereo not drawn)	-6%
COc1cc2c(cc1OC)C(CNC(=O)c1cccs1)N(C(=O)Nc1ccccc1)CC2 (stereo not drawn)	8.9µM*
CNC(=O)N1CCCC(Cc2ncc(C)n2C(C)C)C1 (stereo not drawn)	-12%
COc1cc2c(cc1OC)C(C[C@H]1CN(C(=O)Nc3cccc(Cl)c3)CC[C@H]1CC(=O)O)=NCC2	i
SMILES	Pf Dd2 growth
Cc1ccc(N2CCC(NC(=O)CC(C)C)C2=O)cc1C (stereo not drawn)	-14%
O=C(c1ccccc1OC1CCN(C2Cc3ccccc3C2)CC1)N1CCCCC1	-18%
COc1ccc(OC)c(CNC(=O)c2ccc3c(c2)c(C)c(C)n3C)c1	-17%
O=C(NC1CC1)[C@@H]1C[C@H](Oc2cccnc2)CN1	-1%
COc1ccc(CN2CCC3(CC2)CNc2ccccc2[S+](=O)([O-])N3)cc1	i
CCN(CC)CCn1c(=N)n(CC(O)COc2ccccc2C)c2ccccc21 (stereo not drawn)	1.3µM*
CCc1nc(NC(=O)C2c3ccccc3C(=O)N(CCOC)C23CCCC3)sc1C (stereo not drawn)	2µM*
COc1ccc(C(=O)N2CCCC3(C2)NC(=O)N(Cc2ccccc2)C3=O)cc1 (stereo not drawn)	1%
CN(C)c1nc2c(c(=O)[nH]1)CCN(Cc1cccc(F)c1F)CC2	i[5.79 µM]
OC1(CN2CCN(Cc3cccc(Cl)c3)CC2)CCCNC1 (stereo not drawn)	-25%
Cc1scc(CN2CCN(c3ccc(F)cc3)CC2)c1C	-16%
O=S(=O)(N[C@@H]1CCOC[C@H]1O)c1cccc(C(F)(F)F)c1	2%
O=C(Cc1cccc(Cl)c1)N1CCC(n2cc(-c3nc(-c4ccccc4)no3)nn2)C1 (stereo not drawn)	138%
COc1ccccc1Nc1nn2c(=O)c3ccc(C(=O)NC(C)c4ccccc4)cc3nc2s1 (stereo not drawn)	-14%
COc1cc(CNC(C)C)ccc1OCC(O)CN1CCSCC1 (stereo not drawn)	-17%
CCC(CC)C(=O)Nc1ccc([C@@H](O)[C@H]2COCC(=O)N2)cc1	8%[44.1 µM]
CCc1cccc2c(C(CC(=O)N3CCCCC3)c3cccc(C)c3)c[nH]c12 (stereo not drawn)	i
Cc1cc(C)nc(N2CC3CCC(C2)N3CC(F)(F)F)c1	i
Cc1ccsc1CN1CCc2nnc([C@@H]3C[C@@H](O)CN3C)n2CC1	5%
Cc1ccc(Nc2nc3nonc3nc2Nc2cccc(C(F)(F)F)c2)cc1Cl	1.1µM*

Assay outcomes: PubChem, National Center for Advancing Translational Sciences (NCATS)
